From PubChem BioAssay (NCI)
About 79,000 compounds went through this panel and 15% of them were active in at least one assay; those are over-represented in the sample as a whole. Values without a mark were called inactive. The source made the active and inactive calls. Cut-off read from the data, not from the text of the source: active = growth inhibition above about 70%; inactive = the rest.

How the values were obtained:
[1] = NCI Yeast Anticancer Drug Screen. Data for the rad50 strain (AID 155);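 note: 0% = growth of vehicle-only cultures of the same strain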; details: S. cerevisiae rad50 strain growth inhibition; at 50.0 µM; active compounds read high
How it was run: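 Readout: growth inhibition relative to vehicle-treated cultures. Compound exposure was carried out in a genetically defined yeast strain deficient in DNA damage repair.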

[2] = NCI Yeast Anticancer Drug Screen. Data for the mec2-1 strain (AID 157); details: S. cerevisiae mec2-1 strain, at 50.0 µM, active compounds read high
How it was run: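 Yeast mec2-1 mutant treated with compound. Readout: growth inhibition vs vehicle controls.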

[3] = NCI Yeast Anticancer Drug Screen. Data for the sgs1 mgt1 strain (AID 161);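 note: 0% = growth of cultures given vehicle only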; details: S. cerevisiae sgs1 mgt1 strain, at 50.0 µM, active compounds read high
How it was run: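 Inhibition of yeast growth, normalised to vehicle-treated controls, is reported for a strain bearing genetic alterations in DNA damage repair.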

[4] = NCI Yeast Anticancer Drug Screen. Data for the cln2 rad14 strain (AID 165);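 note: 0% = growth equal to vehicle treated cultures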; details: S. cerevisiae cln2 rad14 strain, at 50.0 µM, active compounds read high
How it was run: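 cln2 rad14 yeast strain; compound exposure; growth inhibition read vs vehicle controls.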

[5] = NCI Yeast Anticancer Drug Screen. Data for the bub3 strain (AID 167); details: S. cerevisiae bub3 mutant strain, at 50.0 µM, active compounds read high
How it was run: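 Readout: yeast growth inhibition, expressed relative to vehicle-only wells. The test organism is a mutant strain from a panel with lesions in DNA repair or checkpoint genes.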

[6] = NCI Yeast Anticancer Drug Screen. Data for the mlh1 rad18 strain (AID 175); details: S. cerevisiae mlh1 rad18 strain growth inhibition; at 50.0 µM; active compounds read high
How it was run: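 Yeast w/ defined DNA-repair lesions; compound exposure; growth vs vehicle controls → % inhibition.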

| SMILES | growth inhibition [1] | growth inhibition [2] | growth inhibition [3] | growth inhibition [4] | growth inhibition [5] | growth inhibition [6] |
| --- | --- | --- | --- | --- | --- | --- |
| Cc1cccc2c1NC(O)c1cccn1C2=O (configuration not stated) | 6.45% | 2.75% | 5.55% | -22.4% | -18.6% | -2.4% |
| Cc1nnc(N)c(C#N)c1C | -8.45% | 2.3% | 16.6% | -56.9% | 4.45% | -1.85% |
| CCOC(=O)c1sc(SC)nc1NC(=O)c1ccc([N+](=O)[O-])cc1 | -13.4% | -8.55% | -53% | -1.3% | -20.5% | -3.85% |
| O=C1c2ccccc2C(=O)c2c(O)cc([N+](=O)[O-])cc21 | 18.2% | 3.05% | 11.7% | 6.05% | 14.2% | -1.5% |
| CC(=O)NNC(=S)N/C=C(\C#N)C(=O)c1ccc2ccccc2c1 | -59.4% | -22.2% | -12.7% | -1.1% | -25.5% | -53% |
| CCCCCC(=O)NC1CCCCC1 | 5.55% | 13.6% | 8.15% | -7.4% | -30.6% | 15.5% |
| CC1=C(C(=O)Nc2ccccc2C)C(c2ccco2)C(C(=O)Nc2ccccc2C)=C(C)N1C | -7.45% | -6.6% | -38.1% | -15.5% | -9.6% | -8.8% |
| CCOC(=O)COc1cc2c(cc1Cc1ccc3c(c1)OCO3)OCO2 | 0.6% | 1.95% | -0.7% | 5.65% | 16.2% | 0.95% |
| CC1OC(n2cc(F)c(=O)[nH]c2=O)CCC1O (configuration not stated) | 7% | 10.2% | 33.2% | -10.1% | -29.2% | -60.5% |
| O=C(N/N=C\c1ccc2c(c1)OCO2)c1ccc2c(c1)OCO2 | 0.7% | 0.05% | 1.85% | -15.2% | 5.05% | 0.55% |
| Cc1ccccc1N1C(=O)/C(=C/c2ccc(N(CCC#N)CCC#N)cc2)N=C1c1cc([N+](=O)[O-])ccc1Cl | 4.65% | 1.7% | 26.1% | 7.1% | -1.7% | 6.2% |
| C=C(C)c1nc(N)nc(-c2cccc(-c3nc(N)nc(C(=C)C)n3)c2)n1 | -8.2% | -8.35% | 0.2% | -67.6% | -11% | -0.8% |
| OCCNc1ncnc2[nH]ncc12 | 2.75% | -6.1% | -20.6% | -21.8% | -24.2% | 5.55% |
| CC(=O)O[C@]12CCCCCCC1C1(O)C(O)CCC[C@H]12 (some centres not stated) | -23.6% | -1.95% | -53.2% | -8.95% | -22.2% | -36.6% |
| COc1ccc(C)cc1Sc1ccc(C)cc1[N+](=O)[O-] | -6.2% | -6.7% | -3.2% | -27.5% | 10% | -22.9% |
| CC(CC(=O)Nc1ccc(NC(=O)CC(C)N=NC(N)=S)cc1)N=NC(N)=S (configuration not stated) | 30.6% | 3.95% | -5.35% | -27.2% | 1.75% | 14% |
| CC1CCC(CC(N)=O)C1(C)C (configuration not stated) | 11.8% | -7.15% | 2.75% | -22.2% | 2.85% | 0.35% |
| COc1ccccc1C(O)(c1ccccc1)C(O)(c1ccccc1)c1ccccc1OC (configuration not stated) | -20.1% | 2.65% | -20.2% | 15.6% | -5.65% | -4.2% |
| C/C(N)=N/C(=O)OCCOC(=O)/N=C(\C)N | -2.25% | 8.3% | -9.35% | -5.3% | 15% | 1.9% |
| c1ccc(-c2cc3c(nn2)[nH]c2ccccc23)cc1 | 14.4% | -1.95% | -2.25% | -30.2% | -15.8% | 8.9% |
| O=C1OC(=O)C2C1C1c3ccccc3C2(Br)c2ccccc21 (configuration not stated) | -3.15% | 13.7% | -0.45% | -6.05% | 3.55% | 7.65% |

| SMILES | growth inhibition [1] | growth inhibition [2] | growth inhibition [3] | growth inhibition [4] | growth inhibition [5] | growth inhibition [6] |
| --- | --- | --- | --- | --- | --- | --- |
| Cc1cccc[n+]1CC(=O)c1ccccc1 | 17.2% | 31.2% | 34.5% | -3.65% | 18.6% | 20.9% |
| COC(=O)c1ccccc1OC(=S)N(C)C | -8.75% | -11.4% | -8.45% | -29.1% | 0.75% | -17.4% |
| CN(O)C(=O)c1ccccc1 | 5.45% | -8.4% | -6.35% | 11.9% | 15.1% | 16.9% |
| COc1cc2c(cc1OC)C(Cl)C(c1ccc(Cl)c(Cl)c1)=C2Cl (configuration not stated) | -0.65% | 14.2% | -4.6% | -0.25% | -4.15% | -5.05% |
| CCC(C)C1SCC(=O)N1c1nncs1 (configuration not stated) | 10.6% | 7.45% | 6.55% | -4.6% | 4.9% | 16.4% |
| CC(C)=CCC/C(C)=C/Cn1c(=O)cc[nH]c1=O | 10.7% | -6.9% | -15.8% | -107% | 2.15% | -0.1% |
| C=C[C@]1(C)CC(=O)C(C(C)C=O)[C@]12C(=O)Oc1cccc(C)c1C2=O (some centres not stated) | 63.9% | 85.5% (active) | 79% (active) | 58.1% | 71.8% (active) | 86.7% (active) |
| CCOC(=O)C(CSC(=O)c1ccccc1)NC(=O)OCc1ccccc1 (configuration not stated) | 40.4% | -3.35% | 21.2% | -29.6% | 2.65% | 20.1% |
| Nc1ccc(-c2nc3ccccc3[nH]2)cc1 | -2.55% | 17.8% | 3.1% | 9% | 18.9% | -0.8% |
| Cc1ccccc1-c1c(N)nc(N)nc1C(=O)Nc1nccs1 | -26.6% | -36.2% | -39.6% | -3.85% | -28.1% | -7.9% |
| O=C1C=C(c2ccccc2)Sc2ccccc2N1 | 25.9% | 34.5% | 19.1% | -1.4% | 26.1% | 53.2% |
| N#CC1(Cc2ccccc2)c2ccccc2-c2ccccc21 | 34.2% | 27.8% | 28.8% | 1.85% | 24.9% | 45% |
| C[C@@H]1CCC[C@H]1C(N)C(=O)O (some centres not stated) | -18% | 2% | -3.85% | -25.1% | -18.1% | -12.9% |
| CCCC/C(CC)=N\N=C(/CC)CCCC | 7.3% | 7.2% | 17.9% | -28.2% | 3.15% | 17.5% |
| Cc1ccnc(N=C/C=C2/C=CC=CN2O)c1 | 0.25% | -9.35% | 1.75% | 5.55% | -8.45% | -11.8% |
| Cc1ccc(S(=O)(=O)OCCOc2ccc(C(C)(C)CC(C)(C)C)cc2)cc1 | 43.9% | -15.6% | 30.5% | -6.2% | -1.65% | 8.8% |
| CCCC(=O)OCc1ccccc1 | 14.4% | 11.9% | -6.9% | -15.8% | -5.15% | -7.85% |
| Nc1[nH]c(=S)nc2nc3c(c(-c4ccccc4)c12)CCCC3 | -45.9% | -13.5% | 6.95% | -3.05% | -13.6% | -14.4% |
| CCc1ccccc1NC(=O)Nc1ccc(C(=O)O)c(O)c1 | 33.6% | 10.2% | 27.4% | 21.4% | 29.8% | 26.4% |
| Cc1cc(Cl)cc(Cl)c1OCC(=O)Nc1ccc(Cl)cc1 | 6.45% | 2.45% | 8.5% | 4% | 21.9% | -7.7% |
| Cc1ccc(-c2cc(=O)c3cc(C)c(C)c(C(=O)O)c3o2)cc1N | -8.6% | -3.55% | 11.9% | 6.1% | 14.2% | -7.4% |
